MCF10A rerep: induces DNA re-replication in MCF 10a normal breast cells; MCF 10A DNA re-replication, Hoechst nuclear intensity, 48 h; 2.9% of 350,000 active; Potency, µM (highest dose often 46.1 µM), usual class: activators; AID 624296; also: nearly all actives have a fitted effect of over 50% in size
SW480 rerep: DNA re-replication induction in SW480 cells | SW480 DNA re-replication, Hoechst DNA content imaging, 48 h | Potency, µM (highest dose often 46.1 µM), most hits filed as activators | 1.8% of 340,000 active; also: nearly all actives have a fitted effect of over 55% in size
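250 cells/well; 23 nL cpd via pin tool; 48 hr, 37 C, 5% CO2; Hoechst 40 min; imager read of total nuclear intensity, ex 405/em 500-530 nm.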
HT1080 IDH1KD tx: toxicity to HT-1080 IDH1 knockdown cells (counter line); AID 686971; 2% of 360,000 active; HT-1080 IDH1 knockdown viability, ATP luminescence, 48 h; Potency, µM (series often up to 46.1 µM), hits mostly cytotoxic
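After a 2 h attachment period, IDH1KD HT-1080 cells took pin-transferred compound for 48 h at 37 °C; ATP-based luminescence after 10 min room-temperature reagent incubation reported viability.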
KB-V1 cytotox: KB-V1 MDR subline cytotoxicity | AID 1347076 | KB-V1 MDR cells viability, CellTiter-Glo, 72 h | 3.4% of 400,000 active | Potency, µM (highest dose often 46.1 µM), hits mostly cytotoxic; also: nearly all actives have a fitted effect of over 60% in size
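Drug-selected KB-V1 cells, grown in DMEM lacking phenol red with 10% FBS, receive compound titrations; after three days at 37 degrees C, surviving cell ATP is quantified by CellTiter-Glo luminescence and responses normalized and curve-fitted.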
HT1080NT lethal: kills 2HG-producing HT-1080-NT fibrosarcoma cells; HT-1080-NT fibrosarcoma viability, CellTiter-Glo ATP luminescence, 48 h; Potency, µM (highest dose often 46.1 µM), actives largely listed as cytotoxic; 1.6% of 360,000 active; AID 686970;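 also: NT is the 2HG producing partner of a matched IDH1 knockdown line; nearly all actives have a fitted effect of over 55% in size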
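Viability of the 2HG-overproducing fibrosarcoma line after 48 hours of compound exposure at 37 degrees C was determined by luminescence with CellTiter-Glo, and concentration-effect curves were then fitted and categorized.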
KB-3-1 cytotox: kills parental KB-3-1 adenocarcinoma cells. KB-3-1 viability, CellTiter-Glo ATP luminescence, 72 h. Potency, µM (doses to about 46.1 µM), most hits filed as cytotoxic. 1.4% of 400,000 active. AID 1347075; also: nearly all actives have a fitted effect of over 60% in size
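Screening of KB-3-1 cells (DMEM, 10% FBS, phenol-red free) ran from lowest to highest compound concentration; after 72 h at 37 °C viability was read luminescently and curves fitted.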
Hits are given with their value; i = inactive; ? = inconclusive; nt = no result shown; [ ] = remark or other dose. In the library only some 7.9% were active in any assay of this set; here they are far more common. Calls follow the shape of the dose curve; as a rule, active = well fitted curve in the direction sought with a large enough effect; inconclusive = small, poorly fitted or top-dose-only effect, or another doubt; inactive = no such curve, though single readings can be large; an effect the other way counts as inactive or inconclusive.

SMILES	MCF10A rerep	SW480 rerep	HT1080 IDH1KD tx	KB-V1 cytotox	HT1080NT lethal	KB-3-1 cytotox
Cc1cccc(Cn2c(-c3ccccc3)nc3ccccc32)c1	nt	nt	nt	i	nt	?
Cc1cccc2cc(CN(CCN(C)C)C(=S)Nc3ccccc3)c(=O)[nH]c12	i	?	i	23µM	i	i
CC1(C)Cc2c(sc(NC(=O)c3ccco3)c2C#N)C(C)(C)N1	i	i	i	18.4µM	i	i
O=C1N=C(N2CCC(Cc3ccccc3)CC2)S/C1=C/c1cn[nH]c1-c1ccccc1	?	i	i	23µM	i	i
Cc1ccccc1Cn1c2ccccc2c2cnn(CC(=O)NC(C)CCc3ccccc3)c(=O)c21 (stereo not given)	nt	nt	nt	i	nt	i
Cc1ccc2nc(NCc3ccccc3)c(C#N)cc2c1	14.6µM	?	i	i	i	i
CCCCN(C(=O)/C=C/c1ccc(OC)cc1)C1CCS(=O)(=O)C1 (stereo not given)	i	i	i	?	i	i
COc1ccc(-c2csc(C(C)(O)c3cccnc3)n2)cn1 (stereo not given)	nt	nt	i	i	i	i
O=C(CSc1cccc[n+]1[O-])CSc1cccc[n+]1[O-]	i	6.5µM	0.52µM	?	1µM	i
O=C(CCl)Nc1cccc(S(=O)(=O)N2CCCCCC2)c1	?	13µM	18µM	23µM	?	16µM
COc1ccc(Nc2cc(C)c3cc(NC(=O)c4ccccc4Cl)ccc3n2)cc1	nt	nt	nt	18µM	nt	i
COc1cccc(C(=O)c2sc(NC(C)C)nc2N)c1	5.8µM	?	?	?	i	16.4µM
Cc1ccc(CNC(=O)c2ccc3c(=O)n(CC4CCCO4)c(=S)[nH]c3c2)cc1 (stereo not given)	?	i	i	16.4µM	i	i
NCc1ccccc1Sc1ccccc1CO	i	i	nt	nt	nt	nt
Cc1ccc(CNC(=O)c2c(-c3ccccc3F)noc2C)o1	nt	nt	nt	i	nt	i
Cc1[nH]c2ccccc2c1C(=O)COC(=O)C1CC(O)CN1S(=O)(=O)c1ccc(Cl)cc1 (stereo not given)	i	i	?	i	i	i
CC1CCc2nc(NC(=O)CN3CCN(c4ccc(F)cc4)CC3)sc2C1 (stereo not given)	i	i	i	i	i	i
Cc1c(O)ccc2c3c(c(=O)oc12)CCCC3	?	i	i	16µM	i	?
Cc1cccc(N(C(=O)C(F)(F)F)C(C(=O)NC2CCCCC2)c2cccs2)c1 (stereo not given)	?	?	i	i	i	i
O=C(CCCN1C(=O)/C(=C/c2ccccc2OC(F)F)SC1=S)Nc1cccnc1	23µM	?	i	?	i	?
O=C(NCCOc1ccccc1)c1ccc2c(c1)OCO2	i	i	i	i	i	i
CCOc1ccc(N2C(=O)CC(NCCc3c[nH]c4ccccc34)C2=O)cc1 (stereo not given)	i	2.9µM	i	i	i	i
COc1ccc(-c2nc(CCl)cs2)cc1OC	i	i	i	?	i	i
CN1CCc2nc(NC(=O)COc3ccc4ccccc4c3)sc2C1	13µM	?	i	?	i	?
CC1=CN2C(=N)/C(=C/c3ccc([N+](=O)[O-])o3)C(=O)N=C2S1	?	16µM	?	i	?	i
O=C(CSC1=N/C(=C/c2ccc(Cl)c(Cl)c2)C(=O)N1c1ccccc1F)NC1CC1	15µM	?	i	15µM	i	i
CN1CCN(C(=O)c2ccc(N(Cc3ccc(Cl)cc3)S(C)(=O)=O)cc2)CC1	5.8µM	?	i[9.24 µM]	i	i	i
O=Cc1ccc(-c2ccccc2C(=O)O)o1	i	i	i	?	i	i
COc1ccc(C2CC(c3cccc(C(F)(F)F)c3)=NN2c2ccc(S(N)(=O)=O)cc2)cc1 (stereo not given)	?	?	i	?	?	?
COC(=O)C1[C@H]2SC(C)(C)C(C(=O)OC)N2C(=O)N1Cc1ccccc1 (stereo not given in full)	nt	nt	nt	i	nt	i
